Rows were chosen to be rich in hits. Some 1.8% of all compounds tested hit in one or more screens of this group.
Vif-A3F inh: Vif-A3F binding inhibition; HeLa A3F-eYFP + Vif (tagged APOBEC3F with the HIV-1 protein that degrades it), YFP fluorescence increase; Potency, µM (doses to about 46.1 µM); hit rate 0.2% among 390,000; AID 602313; also: nearly all actives have a fitted effect of over 65% in size
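HeLa cells stably expressing Vif plus C-terminally eYFP-tagged A3F were seeded, incubated overnight at 37 deg C, dosed with compound, incubated overnight again at 37 deg C. Yellow fluorescence (Ex 488/Em 500-530) reported blocked Vif-mediated A3F-eYFP degradation.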
TrxR1 substrate: is turned over as a substrate by rat TrxR1. O89049. purified TrxR1 substrate turnover, NADPH consumption readout. AID 588456. Potency, µM (series often up to 114 µM). hit rate 0.01% among 390,000; also: nearly all actives have a fitted effect of over 50% in size
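Rat TrxR1, dispensed at 90 nM, was prereduced with 400 uM NADPH (final) for 5 min at ~22 deg C, then incubated with compound 15 min before 400 uM selenite. A first-read NADPH fluorescence drop versus no-compound background flagged substrates.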
rTrxR1 inhibitor: blocks rat thioredoxin reductase 1. O89049. recombinant rTrxR1, NADPH fluorescence consumption, selenite substrate. Potency, µM (doses to about 114 µM), hits mostly inhibitors. hit rate 1% among 390,000; also: nearly all actives have a fitted effect of over 65% in size
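Rat TrxR1 (90 nM in the dispensed reagent) was pre-reduced with 400 uM NADPH for 5 min at room temperature, then incubated with compound for 15 min. After 400 uM selenite was added, NADPH fluorescence (Ex 340/Em 450 nm) was followed for 8 min.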
VDR inh: vitamin D3 receptor (human) inhibition | VDR-SRC2-3 peptide fluorescence polarization, 2 h | hit rate 0.93% among 400,000 | Potency, µM, actives largely listed as inhibitors
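Fluorescence polarization assay of small-molecule disruption of VDR binding to coregulator peptide SRC2-3. Compounds and controls pin-transferred, then read after 2 h incubation at ambient room temperature.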
Vif-A3G inh: blocks the Vif interaction with human APOBEC3G. HeLa A3G-eYFP + Vif (tagged APOBEC3G with the HIV-1 protein that degrades it), YFP fluorescence, overnight. Potency, µM (highest dose often 46.1 µM), hits mostly inhibitors. hit rate 0.076% among 410,000. Q9HC16; also: nearly all actives have a fitted effect of over 60% in size
Target sequence (Q9HC16 whole entry, looked up): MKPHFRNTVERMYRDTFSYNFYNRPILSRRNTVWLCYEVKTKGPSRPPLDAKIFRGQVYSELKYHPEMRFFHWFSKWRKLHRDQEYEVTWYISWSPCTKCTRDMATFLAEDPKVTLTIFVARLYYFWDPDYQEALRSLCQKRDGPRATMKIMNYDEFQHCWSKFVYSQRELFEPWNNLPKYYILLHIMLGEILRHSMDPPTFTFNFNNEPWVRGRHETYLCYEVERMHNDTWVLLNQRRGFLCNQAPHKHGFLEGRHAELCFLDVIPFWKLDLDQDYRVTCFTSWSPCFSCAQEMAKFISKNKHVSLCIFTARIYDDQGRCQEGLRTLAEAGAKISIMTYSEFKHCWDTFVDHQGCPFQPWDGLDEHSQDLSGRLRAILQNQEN
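HeLa cells stably expressing Vif and C-terminally eYFP-tagged A3G, seeded overnight at 37 deg C, then exposed to compound by pintool overnight at 37 deg C. Rise in yellow fluorescence (Ex 488/Em 500-530, Acumen) marks blocked Vif-driven A3G degradation.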
Hits are given with their value; - = inactive; ? = inconclusive; . = no result shown; [ ] = another dose, or the depositor's remark. Calls follow the shape of the dose curve; as a rule, active = well fitted curve in the direction sought with a large enough effect; inconclusive = small, poorly fitted or top-dose-only effect, or another doubt; inactive = no such curve, though single readings can be large; an effect the other way counts as inactive or inconclusive.

SMILES	Vif-A3F inh	TrxR1 substrate	rTrxR1 inhibitor	VDR inh	Vif-A3G inh
O=C1C(=Cc2ccco2)CCC1=Cc1ccco1	?	-	2.8µM	?	-
Cc1ccc(-c2noc(C3CC(=O)N(c4ccc5c(c4)OCCO5)C3)n2)cc1 (centres undefined)	-	-	-	-	-
O=C(NC1CCCCC1)C1COc2ccccc2O1 (centres undefined)	-	-	50µM	-	-
Cc1ccc(-c2csc(NC(=O)c3cccc(N4C(=O)CCC4=O)c3)n2)o1	-	-	20µM	?	-
CC1CC(C)CN(CC(=O)c2c[nH]c3ccccc23)C1 (centres undefined)	32µM	-	-	-	?
CN(C)c1ccc(/C=C/c2ccnc3ccccc23)cc1C=O	.	-	?	.	7.1µM
C/C=C\C=C/C(=O)Nc1cccc(C2=NOC3(C2)C[C@@H](C(N)=O)N(C(=O)/C=C/C=C\C)C3)c1 (some centres undefined)	-	-	7.08µM	?	-
Cc1ccc(S(=O)(=O)C=CS(=O)(=O)c2ccc(C)cc2)cc1	-	.	.	.	?
COc1ccc(C(=O)NC(=S)Nc2ccc(S(=O)(=O)Nc3cc(OC)nc(OC)n3)cc2)cc1	-	-	56.2µM	-	-
COc1ccc(/C=N\Nc2ccccc2[N+](=O)[O-])c(C(=O)O)c1OC	-	-	-	-	-
C=C1C=C(C(F)(F)F)n2ncc(C(=O)NCc3ccc(F)cc3)c2N1	.	-	-	.	-
CC(C)Oc1ccc(CNS(=O)(=O)c2ccc(-c3cc(C(F)(F)F)on3)s2)cc1	-	-	-	-	-
COc1cccc(/C=C/c2nccc3ccccc23)c1OC	.	-	-	.	-
CCN1CCN(C(c2ccc(OC)cc2)c2c(O)cc(C)n(CCOC)c2=O)CC1 (centres undefined)	-	-	14.1µM	-	-
O=C(NC(=S)NNS(=O)(=O)c1ccccc1)c1cccnc1	-	-	25µM	-	-
CCCSc1cc(NCCOC(=O)CCC)c([N+](=O)[O-])c2nonc12	-	-	?	?	-
Cc1c(OCC(=O)N2CCC(C(=O)O)CC2)ccc2c3c(c(=O)oc12)CCC3	-	-	14.1µM	?	-
CC(C)(C)c1ccc(S(=O)(=O)/C=C\C#N)cc1	.	.	.	2µM	.
Cc1cc(C)cc(NS(=O)(=O)c2ccc(-c3cc(C)no3)cc2)c1	-	-	-	-	-
CCOC(=O)c1cccc(NC(=O)CCS(=O)(=O)c2cccs2)c1	-	-	22µM	-	-
COc1cc(C(=O)NNC(=O)/C=C/c2ccco2)cc(OC)c1OC	-	-	56µM	-	-
CCCCOc1ccccc1CC1C(=O)Nc2ccc(Br)cc21 (centres undefined)	.	-	-	-	.
Cc1ccc2oc(-c3ccc(C)c(NC(=O)/C=C/c4ccco4)c3)nc2c1	-	-	32µM	-	-
COc1ccc(S(=O)(=O)NCC(c2ccco2)S(=O)(=O)c2ccc(C)cc2)cc1C (centres undefined)	-	-	11.2µM	-	-
CC(=O)OCC(NC(=O)C(CCCCNC(=O)OCc1ccccc1)NC(=O)OC(C)(C)C)C1OC(n2ccc(=O)[nH]c2=O)C(OC(C)=O)C1OC(C)=O (centres undefined)	.	-	-	-	-
SMILES	Vif-A3F inh	TrxR1 substrate	rTrxR1 inhibitor	VDR inh	Vif-A3G inh
CCN1/C(=C/C=C/C=C/c2sc3ccccc3[n+]2CC)Sc2ccccc21	.	-	?	?	-
Cc1nnc(NC(=O)CSCc2cc(=O)c3ccccc3[nH]2)s1	-	-	-	-	-
O=C(NCc1ccc(F)cc1)c1ccc(NC(=O)N2CC3CCCN3c3ccccc32)cc1 (centres undefined)	-	-	-	-	-
CCCCCCCCCCOc1cc(OCCCCCCCCCC)cc(N(CC(=O)O)CC(=O)O)c1	.	.	.	50µM	.
Cc1cc(O)c(CN(C)C)c2c1C(=O)/C(=C/c1ccco1)O2	-	-	56µM	-	-
CCCC(=O)OCCNc1cc(SCc2ccco2)c2nonc2c1[N+](=O)[O-]	-	-	4µM	?	-
O=[N+]([O-])c1ccccc1SNc1ccccc1	-	.	.	.	?
COc1ccc(C(=O)/C=C/c2cn(CC(O)CN3CCCCCC3)c3ccccc23)cc1OC (centres undefined)	?	-	39.8µM	-	-
COc1ccc(F)cc1S(=O)(=O)NCC(c1ccco1)S(=O)(=O)c1ccc(F)cc1 (centres undefined)	-	-	0.891µM	-	-
COc1ccc(/C=C2\CC/C(=C\c3ccc(OC)cc3OC)C2=O)c(OC)c1	8.9µM	-	-	-	-
Cc1ccccc1NC(=O)c1ccc(F)c(S(=O)(=O)N(C)C2CCCCC2)c1	-	-	-	-	-
Cc1[nH][nH]c(=O)c1C(c1c(C)[nH][nH]c1=O)c1cn(Cc2ccc(Cl)c(Cl)c2)c2ccccc12	-	56.2µM	?	?	?
COc1ccc(CNC(=O)CSc2ccsc2[N+](=O)[O-])cc1	-	-	?	-	-
COCCn1c(C)cc(C2=NNC(=Nc3ccccc3)SC2)c1C	-	-	-	-	-
O=C(Oc1ccc2c(=O)c(Cl)coc2c1)c1cccnc1	-	-	13µM	-	-
COC(=O)c1cccc(NC(=O)/C=C/c2cccc([N+](=O)[O-])c2)c1	-	-	-	-	-
CC(=O)N(c1ccc(Cl)cc1)C1SC(=O)N(c2ccccc2)C1=O (centres undefined)	.	-	-	-	.
Cc1ccc(N2C(S)=C(C#N)C(=O)NC2c2ccco2)cc1 (centres undefined)	-	-	?	39.8µM	-
COc1ccccc1N(O)C1CC(=O)N(c2ccc(F)cc2)C1=O (centres undefined)	-	-	0.891µM	?	-
Cn1ccnc1C(O)c1cc(C(C)(C)C)c(O)c(C(C)(C)C)c1 (centres undefined)	-	-	31.6µM	-	-
CC(C)CC[n+]1ccccc1/C=C/c1ccc(N(C)C)cc1	7.94µM	-	-	-	10µM
O=C(N/N=C/c1ccc(N2CCOCC2)o1)c1cccc(F)c1	.	-	11.2µM	39.8µM	-

Bioassay records deposited in PubChem BioAssay by National Center for Advancing Translational Sciences (NCATS).
